sPLA2-III inh: Blocks human group III sPLA2 activity. QFRET BODIPY PC-A2 liposome hydrolysis, fluorescence. Q9NZ20. inhibition, % at 12.2 µM. 370,000 tested, 0.56% active;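 active = inhibition above mean plus 3 SD of compounds lying within the high and low control bounds, cut at about 19% in these data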;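 also: 0% = median of test compound wells and 100% = no enzyme DMSO wells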
PLC-beta3 inh: inhibitors of human phospholipase C beta3; Purified PLC-beta3, fluorogenic substrate, fluorescence; inhibition, % at 12.2 µM; 370,000 tested, 0.18% active; in the data active = inhibition above about 11%;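 also: 0% = median of compound wells on plate and 100% = full blocker control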
Target sequence (Q01970 whole entry, looked up): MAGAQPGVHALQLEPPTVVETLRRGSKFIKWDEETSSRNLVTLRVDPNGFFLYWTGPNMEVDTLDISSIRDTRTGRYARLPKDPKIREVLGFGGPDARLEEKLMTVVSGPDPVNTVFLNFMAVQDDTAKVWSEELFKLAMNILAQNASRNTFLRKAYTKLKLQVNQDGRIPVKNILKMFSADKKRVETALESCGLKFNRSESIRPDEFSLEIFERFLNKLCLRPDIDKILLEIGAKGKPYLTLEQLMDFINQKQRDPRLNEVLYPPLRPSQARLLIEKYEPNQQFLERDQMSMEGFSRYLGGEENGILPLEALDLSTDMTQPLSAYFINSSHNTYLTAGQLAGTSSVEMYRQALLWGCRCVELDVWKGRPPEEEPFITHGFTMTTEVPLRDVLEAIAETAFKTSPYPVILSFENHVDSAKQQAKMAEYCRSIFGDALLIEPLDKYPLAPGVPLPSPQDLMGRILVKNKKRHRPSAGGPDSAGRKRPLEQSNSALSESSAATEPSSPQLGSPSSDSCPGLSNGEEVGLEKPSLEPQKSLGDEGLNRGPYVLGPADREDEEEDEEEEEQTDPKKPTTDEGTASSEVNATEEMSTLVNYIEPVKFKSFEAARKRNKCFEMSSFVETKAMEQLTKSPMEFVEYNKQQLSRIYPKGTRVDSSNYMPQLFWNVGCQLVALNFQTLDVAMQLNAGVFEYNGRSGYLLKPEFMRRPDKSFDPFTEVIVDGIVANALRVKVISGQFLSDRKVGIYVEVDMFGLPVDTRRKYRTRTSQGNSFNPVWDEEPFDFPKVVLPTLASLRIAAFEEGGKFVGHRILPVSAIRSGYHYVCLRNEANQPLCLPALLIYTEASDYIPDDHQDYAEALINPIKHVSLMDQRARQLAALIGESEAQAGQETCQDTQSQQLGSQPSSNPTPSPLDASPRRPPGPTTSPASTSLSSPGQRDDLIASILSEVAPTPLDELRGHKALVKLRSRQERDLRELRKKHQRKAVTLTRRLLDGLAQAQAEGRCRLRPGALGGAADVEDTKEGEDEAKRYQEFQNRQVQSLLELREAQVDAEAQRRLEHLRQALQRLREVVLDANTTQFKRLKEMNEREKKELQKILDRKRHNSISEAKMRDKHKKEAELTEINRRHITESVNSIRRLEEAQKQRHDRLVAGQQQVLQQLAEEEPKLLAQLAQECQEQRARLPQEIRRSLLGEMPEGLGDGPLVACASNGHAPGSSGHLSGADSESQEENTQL
DAGLB inhibitor: blocks human DAGLB lipase activity. inhibition, % at 5.17 µM. 340,000 tested, 0.059% active. HEK293T DAGLB membrane lysate, EnzChek fluorogenic substrate. AID 504411. Q8NCG7; in the data active = inhibition above about 34%;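 also: 0% = enzyme with vehicle and 100% = wells lacking enzyme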
PLC-gamma1 inh: blocks human PLC-gamma1 enzyme activity; P19174; 370,000 tested, 0.84% active; inhibition, % at 12.2 µM; purified PLC-gamma1, fluorogenic substrate, fluorescence; in the data active = inhibition above about 9.5%
hGIII sPLA2 conf: human GIII-sPLA2 inhibition, confirmation. AID 743280. inhibition, % at 12.2 µM. shares compounds with sPLA2-III inh. 2,000 tested, 34% active. recombinant hGIII-sPLA2, BODIPY PC-A2 QFRET fluorescence;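 active = mean inhibition across triplicates above the hit cutoff set in the earlier primary screen, cut at about 19% in these data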;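 also: 0% = enzyme with DMSO and 100% = DMSO wells lacking enzyme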
BODIPY interf: optically interferes with 535nm fluorescence in sPLA2 counter-screen; shares compounds with sPLA2-III inh; BODIPY FL product fluorescence interference, QFRET; inhibition, % at 12.2 µM; 2,000 tested, 8.5% active; AID 743282;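 active = average inhibition above the solvent-only control mean plus 3 SD, cut at about 6% in these data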;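 also: 0% = DMSO with substrate plus product and 100% = DMSO with substrate alone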
BODIPY interf DR: counter-screen for HGIII-sPLA2 inhibitors: 535nm fluorescence interference, dose response | BODIPY FL product fluorescence interference, cell-free | IC50, µM | 240 tested, under 10 active | shares compounds with sPLA2-III inh;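 active = IC50 at or below 10 µM; inactive = IC50 above 10 µM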
* = called active by the depositor; i = inactive; · = no result shown. Sampled rows, rich in hits. Any-hit rate of the full collection: about 1.5%.

SMILES	sPLA2-III inh	PLC-beta3 inh	DAGLB inhibitor	PLC-gamma1 inh	hGIII sPLA2 conf	BODIPY interf	others
COc1ccc(CC(=O)NCC2CCCN(Cc3ccc(F)c(OC)c3)C2)cc1 (stereo not drawn)	0	-2	-4	0	·	·
CC1CCC2(CC1)CCC2NCc1ccc(Cl)cc1 (stereo not drawn)	1	1	·	-2	·	·
CCOC(=O)/C(=N\Nc1cccc(Cl)c1)Sc1nnc(-c2ccc(OC)cc2)n1C	22*	2	2	3	17	-5
Cc1ccc(NC(=O)NNC(=O)c2cc3ccccc3cc2O)c(C)c1	16	-152	3	-87	·	·
CCCCC(=O)Nc1ccc(NC(=S)NC(=O)c2ccco2)cc1OC	31*	-7	·	5	18	-9
Nc1[nH]nc2nnc(-c3c(-c4ccccc4)nn4ccccc34)cc12	22*	3	·	6	9	-3
COc1ccc(S(=O)(=O)NCC(=O)N2CCN(c3ccccn3)CC2)c(OC)c1	0	0	·	0	·	·
COC(=O)c1cnn(-c2ccc(F)cc2F)c1/C=N/NC(=S)Nc1ccccc1	22*	2	·	7	20*	0
CCCC(=O)NC(c1ccccc1Cl)c1ccc2cccnc2c1O (stereo not drawn)	30*	-23	12	-11	26*	1
COC(=O)[C@]12C[C@H](CC(=O)NCCc3ccccc3OC)C(=O)N(Cc3ccc(Cl)cc3Cl)C1=C[C@H](C(C)(C)C)O[C@@H]2C	-2	4	·	-2	·	·
COc1ccc(NC2=NC(=S)N(c3ccccc3C)C23CCCCC3)cc1	3	2	-2	5	·	·
CC(C)c1ccccc1NC(=S)NCC1(N(C)C)CCCCC1	20*	-2	4	2	26*	-8
Nc1cccc(Nc2nc(OC(C(F)(F)F)C(F)(F)F)nc(OC(C(F)(F)F)C(F)(F)F)n2)c1	28*	0	-6	2	31*	-3	BODIPY interf DR=>122
COc1ccc(C(NC(=O)C(C)C)c2ccc3cccnc3c2O)cc1 (stereo not drawn)	23*	-35	13	-20	19*	-14
COc1ccc(-c2c(C(=O)c3ccccc3)[nH]c(N)c2C(=O)c2ccccc2)cc1OC	20*	-7	·	3	9	-8
O=C(/C=C/c1cccs1)NNC(=O)c1ccccc1	20*	-7	0	3	-1	-5
c1ccc(-c2csc(Nc3cccnc3)n2)cc1	-28	-4	1	5	·	·
NC(Cc1ccc(Cl)cc1)c1csc(Nc2cc(Oc3ccccc3)ncn2)n1 (stereo not drawn)	27*	-7	·	6	20*	-13
C[C@H]1[C@@H](c2ccccc2)OC(O)([C@H](Cc2ccccc2)NC(=O)OC(C)(C)C)CN1C (stereo partly drawn)	-5	7	·	1	·	·
CCOC(=O)[C@]12CCCCC/C=C\1N(CCc1ccc(Cl)cc1)C(=O)[C@H]2CC(=O)NCCC(C)C	-6	0	·	2	·	·
CC1(C(=O)NS(=O)(=O)Cc2cccc(Cl)c2)CCN1C(=O)CCc1ccccc1 (stereo not drawn)	-7	-7	·	-3	·	·
COc1cc(OC)c(C2Nc3cccc4cccc(c34)N2)c(OC)c1	22*	-38	6	-21	37*	-3	BODIPY interf DR=>122
O=c1cc(-c2ccccc2)cc(-c2ccccc2)n1O	21*	-3	-2	-3	12	-10
CC1=C2N=C(N)N(Cc3ccccc3)C(Cc3ccccc3)C2n2c(=O)n(-c3ccccc3)c(=O)n2C1 (stereo not drawn)	2	7	·	7	·	·
C/C(=N\NC(=S)NCc1ccccc1)c1ccc2ccccc2c1	19*	-7	-8	-6	0	2
SMILES	sPLA2-III inh	PLC-beta3 inh	DAGLB inhibitor	PLC-gamma1 inh	hGIII sPLA2 conf	BODIPY interf	others
COC(=O)c1cnc(Nc2nc(C(N)Cc3ccc(Cl)cc3)cs2)nc1C(F)(F)F (stereo not drawn)	27*	-1	·	5	8	-5
CCOC(=O)CC(=O)CSc1nc2c(sc(=S)n2-c2ccc(OCC)cc2)c(=O)[nH]1	-37	4	18	3	·	·
COC(=O)C[C@H]1CC[C@@H]2[C@H](COc3ccc(NC(=O)c4ccccc4OC)cc3C(=O)N2C)O1	8	1	·	6	·	·
O=C(Nc1ccccc1[N+](=O)[O-])NC1CCCCN(Cc2ccc(Cl)cc2)C1=O (stereo not drawn)	14	-4	·	1	·	·
O=C(Nc1ccc(C(F)(F)F)cc1)C1(c2ccccc2)CC1	25*	-2	-6	2	4	-11
COC(=O)c1nc(NNC(=O)c2ccccc2)sc1-c1ccccc1	30*	-8	3	4	30*	0
COc1ccc(/C=C/C(=O)c2ccc3c(c2)OCCO3)cc1[N+](=O)[O-]	0	3	-2	2	·	·
C[C@H]1[C@@H](OC(=O)NCc2cccs2)CC[C@@]23CCCN2C(=O)CCC[C@@H]13	0	2	·	-2	·	·
O=[N+]([O-])c1ccc(N2N=C(c3ccco3)CC2c2ccccc2)cc1 (stereo not drawn)	23*	-128	6	-85	20*	9.3*
CCC(=O)NC(c1ccc(Cl)cc1Cl)c1ccc2cccnc2c1O (stereo not drawn)	33*	-24	14	-21	25*	-6
O=C1Nc2ccc(Br)cc2/C1=C/C(=O)c1ccc2c(c1)OCO2	26*	-14	6	-9	42*	14*
Cc1cc(C(=O)Nc2nc(-c3ccccn3)cs2)ccc1[N+](=O)[O-]	26*	2	5	-2	28*	-2	BODIPY interf DR=>122
CC(C)(C)N(Cc1cn(Cc2ccccc2)nn1)S(=O)(=O)c1ccccc1Br	6	4	·	7	·	·
Cc1cc(OC(=O)c2cccc(C(F)(F)F)c2)c([N+](=O)[O-])c(=O)[nH]1	22*	2	-3	3	-4	-4
CC(C)[C@H]1/C(=C/C2CC2)N2C(=O)C[C@@H](c3ccccc3)N=C2N1Cc1ccc2c(c1)OCO2	2	-4	·	-3	·	·
C=CCn1c(O)c(N=NC(=S)Nc2ccccc2F)c2cc(S(=O)(=O)N3CCOCC3)ccc21	21*	-5	8	4	26*	-11
CN1C(=O)C[C@@](C#N)(C(=O)NCc2ccccc2)[C@H]1c1ccccc1	-1	3	·	-2	·	·
Cc1ccc(NNC(=O)c2ccc(Cl)cc2)nn1	47*	-5	0	-1	73*	74*
CCCCCCCCS(=O)C1CCS(=O)(=O)C1 (stereo not drawn)	7	-1	2	-3	·	·
CC(C)(C=O)Cc1cc(C(C)(C)C)c(O)c(C(C)(C)C)c1	6	0	-7	-2	·	·
CC1(C(=O)Nc2ccc3[nH]ncc3c2)CCN1C(=O)CC(c1ccccc1)c1ccccc1 (stereo not drawn)	-14	2	·	-1	·	·
CN(Cc1cn(C)nc1-c1ccc(Oc2ccccc2)cc1)Cc1cnc2ccccn12	0	-3	1	5	·	·
CCC[C@H]1[C@@H](OC(=O)NCc2cccnc2)CC[C@@]23CCCN2C(=O)CCC[C@@H]13	6	3	·	0	·	·
C=CCNC(=O)COc1cc(C)ccc1C	20*	3	-1	7	3	-9
C[N+]1=C(N)NC2=C3CCCCC3n3c(=O)n(-c4ccccc4)c(=O)n3C2C1 (stereo not drawn)	4	1	·	-1	·	·

Screening results as filed in PubChem.
